Test results reported in PubChem BioAssay.
A number with no mark means an inactive call. The rule behind the calls is not given here.

Assay: inhibitors of hydroxyurea-induced Chk1 phosphorylation, primary screen, imaging, HeLa, phospho-Chk1 nuclear intensity (AID 1187); note: test concentration not given here
Conditions: hydroxyurea-induced phospho-Chk1 immunofluorescence imaging, higher = more signal
Work on `CC[C@@H]1C=C(C(=O)O)[C@H](c2cccc(Cl)c2)N1S(=O)(=O)c1ccc(C)cc1` yielded a z-score of -0.141. With `CN1C(=O)C2C(C1=O)C1C=C(CCCO)C2C(C2CC2)N1C` (centres undefined) the z-score was 0.162. For `COCCOC(=O)N1C(=O)[C@@]2(c3cc(C#CC4=CCCCC4)ccc31)[C@H](C(=O)N1CCCCCCC1)[C@H]1C(=O)O[C@H](c3ccccc3)[C@H](c3ccccc3)N1[C@@H]2c1ccccc1OCCO`, the z-score was -0.178. Molecule `CC[C@@H](O[Si](C#C[Si](C(C)C)(C(C)C)C(C)C)(C(C)C)C(C)C)c1cn([C@H](CO)Cc2ccccc2)nn1` has a z-score of -0.0008.
